FadD28 FP inh: inhibitors of Mycobacterium tuberculosis FadD28 bisubstrate binding. FadD28 bisubstrate probe binding, fluorescence polarization. inhibition, % at 12.5 µM. 360,000 compounds, 0.22% hits; in the data active = inhibition above about 8.5%, passing the limit was not always enough; inconclusive = no clear call, values can overlap the other calls
GDH-TPI counter: GDH-TPI coupled enzyme inhibition counter-screen. GDH-TPI coupled enzyme counterscreen, NADH absorbance. inhibition, % at 4.8 µM. 360,000 compounds, 1.2% hits. AID 588335; in the data active = inhibition above about 30%;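 also: 0% = DMSO wells and 100% = wells lacking the enzyme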
Rv3671c protease: inhibitors of M. tuberculosis serine protease Rv3671c; inhibition, % at 5.96 µM; 320,000 compounds, 0.048% hits; AID 2606; in the data active = inhibition above about 38%;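 also: extracellular domain of Rv3671c used as enzyme; 0% = enzyme with DMSO and 100% = no enzyme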
Target sequence (P9WHR9 whole entry, looked up, the tested form may be a part): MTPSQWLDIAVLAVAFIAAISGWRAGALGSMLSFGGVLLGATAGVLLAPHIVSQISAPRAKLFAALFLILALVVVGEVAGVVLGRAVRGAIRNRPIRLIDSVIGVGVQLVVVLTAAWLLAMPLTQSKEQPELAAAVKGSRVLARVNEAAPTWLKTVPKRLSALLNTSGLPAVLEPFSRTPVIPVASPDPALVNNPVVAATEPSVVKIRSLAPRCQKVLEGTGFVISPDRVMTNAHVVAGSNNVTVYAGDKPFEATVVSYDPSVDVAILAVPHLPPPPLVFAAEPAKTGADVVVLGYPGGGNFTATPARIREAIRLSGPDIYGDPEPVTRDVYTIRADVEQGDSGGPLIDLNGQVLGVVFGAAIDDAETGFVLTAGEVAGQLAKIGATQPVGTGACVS
BioA inh: blocks M. tuberculosis BioA enzyme activity; 360,000 compounds, 0.096% hits; inhibition, % at 9.99 µM; purified M. tuberculosis BioA enzyme, plate reader; AID 602481; in the data active = inhibition above about 40%; inconclusive = no clear call, values can overlap the other calls
FBA Mtb inh: inhibitors of M. tuberculosis fructose-bisphosphate aldolase. 360,000 compounds, 2.3% hits. inhibition, % at 1 µM. purified M. tuberculosis FBA, fluorescence read-out. AID 588726. P9WQA3; in the data active = inhibition above about 27%;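 also: 0% = vehicle and 100% = reference inhibitor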
An asterisk follows results filed as active; ? = inconclusive; . = no result shown; + = active, no number; ! = not confirmed by another sample. In the library only some 3% were active in any assay of this set; here they are far more common.

SMILES	FadD28 FP inh	GDH-TPI counter	Rv3671c protease	BioA inh	FBA Mtb inh
C[C@H]1CN([C@@H](C)CO)C(=O)c2cccc(NS(=O)(=O)c3ccc(Cl)cc3)c2O[C@H]1CN(C)CC1CC1	.	.	.	-4	.
COc1ccc(C(C)=NNc2ccc([N+](=O)[O-])cc2S(=O)(=O)Nc2ccccc2C(=O)O)c(OC)c1	-10	3	-23	14	-7
C[C@H](CO)N1C[C@H](C)[C@H](CN(C)C(=O)CCCN(C)C)OCCCC[C@H](C)Oc2ccc(NC(=O)Nc3ccccc3)cc2C1=O	.	.	.	0	.
Cc1ccc2cc3cc(C(=O)NCCCN4CCCC4=O)oc3nc2c1	-4	22	1	2	156*
Cc1nnc(C)n1/N=C/c1ccccc1	-1	1	-5	0	1
CC(=O)c1ccc(C(=O)N(C)C2CCCN(Cc3ccccc3F)C2)s1 (stereo unspecified)	-3	7	-1	75*	1
C(=N\N1CCOCC1)/c1cn(-c2ccccc2)nc1-c1ccccc1	0	3	2	1	0
Cc1ccccc1NC(=S)N/N=C/c1ccc(O)cc1O	0	56*	28	2	2
COc1cc(/C=C2/C(=O)ON=C2c2ccccc2)ccc1O	0	37*	-8	1	-1
Cc1ccc(S(=O)(=O)Oc2cccc(/C=N/Nc3ccc(C(=O)O)cc3)c2)cc1	30*	31*	7	17	3
CC(C)Oc1ccc(C(=O)N/N=C/c2ccc(-c3ccc(S(=O)(=O)Nc4ncccn4)cc3)o2)cc1	-9	50*	-2	.	31*
CCn1c(=N)c(S(=O)(=O)c2ccc(Cl)cc2)cc2c(=O)n3ccccc3nc21	.	.	6	.	.
NC(=O)c1nn(-c2ccccc2)nc1N	-4	5	2	1	+
Cc1cc(-c2csc3nc[nH]c(=S)c23)cc(C)c1C	-2	40*	5	0	3
O=C1/C(=C/c2cccnc2)SC(=S)N1NS(=O)(=O)c1ccccc1	-2	34*	-15	-1	0
O=C(C[C@@H]1CC[C@@H](NC(=O)NC2CCCCC2)[C@H](CO)O1)NCc1ccc(F)cc1	.	.	.	1	.
Cc1ccc(NC(=S)NC(NC(=O)c2ccco2)C(Cl)(Cl)Cl)cc1 (stereo unspecified)	-3	8	-6	1	1
CS(=O)(=O)Nc1ccc(C(=O)CC(=O)Nc2ccc([N+](=O)[O-])cc2)cc1	-3	77*	-35	0	1
O=C(Nc1nccs1)c1ccc(-c2cccc([N+](=O)[O-])c2)o1	1	9	-4	0	1
CCOC(=O)N1C/C(=C\c2ccccc2)C(=O)/C(=C/c2ccccc2)C1	1	15	.	0	0
O=C(O)C(Cc1ccccc1)N1C(=O)/C(=C/C=C/c2ccco2)SC1=S (stereo unspecified)	39*	28	.	2	-10
Nc1c(C(=O)NCCN2CCOCC2)c2nc3ccccc3nc2n1CCc1ccccc1F	-17	27	-1	3	124*
CCc1cc(=O)oc2c3c(cc(OCC(=O)NCCC(=O)O)c12)OC(C)(C)CC3	0	12	-4	0	177*
CC(=O)c1sc(NCc2ccc(C)cc2)nc1C	0	16	-1	7	-1
Cc1cccc(NC(=O)C2CC(=O)N/C(=N/N=C/c3ccco3)S2)c1 (stereo unspecified)	-2	57*	-30	2	-2
SMILES	FadD28 FP inh	GDH-TPI counter	Rv3671c protease	BioA inh	FBA Mtb inh
COc1ccc2c(c1)CCc1cc(C(=O)O)sc1-2	-1	23	1	0	+
O=C(CSc1nc(-c2ccco2)cc(C(F)(F)F)n1)NCC1CCCO1 (stereo unspecified)	-2	31*	4	2	0
O=C(N/N=C/c1c(O)n(-c2ccccc2)c(=O)[nH]c1=O)c1ccncc1	1	31*	-32	-1	2
Cc1ccccc1/C=C/c1cccc[n+]1C	-4	20	.	-1	-1
Cn1c(-c2ccsc2)c(-c2cccs2)c2cc(-c3ccc4cc[nH]c4c3)ccc21	1	35*	12	-2	5
O=C(N/N=C\c1ccc(O)c([N+](=O)[O-])c1)C1COc2ccccc2O1 (stereo unspecified)	0	70*	-2	-2	-7
O=C(Nc1ccc(C(F)(F)F)cc1)N[C@@H]1C=C[C@H](CC(=O)N2CCCCC2)O[C@H]1CO	.	.	.	-2	.
Cc1ccc(-n2nc(C)c3c(C)c(CCC(=O)NCCCOC(C)C)c(C)nc32)cc1	-2	10	.	-3	25
COc1ccc2c(c1)c(C(=O)N/N=C/c1ccc(O)c(O)c1)c(C)n2C	-1	44*	5	.	-5
COc1ccc2oc(C(=O)OCC(=O)Nc3ccc(N4CCOCC4)cc3)c(C)c2c1	-2	6	8	.	7
C/C=C/c1cnc2c(c1)C(=O)N([C@@H](C)CO)C[C@H](C)[C@H](CN(C)C(=O)C1CCCCC1)O2	.	.	.	3	.
C=CCOc1ccc(/C=C2\SC(=S)N(NS(=O)(=O)c3ccccc3)C2=O)cc1	12*	9	-4	.	-3
C[C@H]1CN([C@@H](C)CO)C(=O)c2cc(NC(=O)C3CCCCC3)ccc2O[C@@H]1CN(C)C(=O)Nc1ccc(F)cc1	.	.	.	-1	.
COc1ccc(CNC(=O)c2ccc(=O)oc2)cc1OC	1	60*	9	13	1
COc1ccc(/C=C(\NC(=O)c2ccc(OC)cc2)C(=O)NC(CCSC)C(=O)O)cc1 (stereo unspecified)	-2	7	-1	1	2
COc1cccc(-c2nnc(Nc3nc4c(F)cccc4s3)o2)c1	0	59*	3	-3	134*
Cc1ccc2c(c1)c1ncnc(N3CCOCC3)c1n2C	-3	10	12	5	126*
Cc1noc(C)c1S(=O)(=O)Nc1ccc2c(c1)C(=O)N([C@H](C)CO)C[C@@H](C)[C@@H](CN(C)S(=O)(=O)c1ccc(Cl)cc1)OCCCC[C@H](C)O2	.	.	.	-3	.
CCNC(=O)C(Cc1ccccc1)NC(=O)OCc1ccccc1 (stereo unspecified)	-2	-1	1	2	-3
C[C@H](CO)N1C[C@H](C)[C@H](CN(C)C(=O)NC2CCCCC2)Oc2c(NS(=O)(=O)c3ccccc3)cccc2C1=O	.	.	.	-2	.
Cn1cnc(CCNC(=O)C[C@@H]2CC[C@H]3[C@@H](COC[C@@H](O)CN3C(=O)C3CCCC3)O2)c1	.	.	.	-1	.
O=C(N[C@H]1CC[C@H](CC(=O)N2CCOCC2)O[C@@H]1CO)c1cccc(F)c1	.	.	.	-2	.
CCN1CCN(CCCNC(=O)Cn2nc(C)n3nc(-c4ccccc4)cc3c2=O)CC1	0	-15	2	2	-1

Compound activity: PubChem, several laboratories
